The values below come from PubChem BioAssay (NCATS).

Results filed as inconclusive are left out. Calls of active or inactive are those of the source. Unless noted, calls come from the whole dose curve; as a rule, active = well fitted curve in the direction sought with a large enough effect; inconclusive = small, poorly fitted or top-dose-only effect, or another doubt; inactive = no such curve, though single readings can be large; an effect the other way counts as inactive or inconclusive.

For assay [1], the target named is Calcium and integrin-binding protein 1 (Homo sapiens) (UniProt Q99828). Kind of assay: Primary qHTS for Identification of Calcium Integrin Binding Protein 1 (CIB1) Competitor (AID 1508620).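 Note: GST tagged CIB1 binding a fluorescein labelled alphaIIb integrin peptide tracer; top concentration of the series differs between compounds.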 The procedure, abridged: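 CIB1-GST (1 uM final) and compound incubated 15 min at room temperature before adding FITC-alphaIIb peptide tracer (100 nM final). Competition for binding read by fluorescence polarization (ex 480, em 540) after another 15 min at room temperature.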
On the technique in general: Quantitative high-throughput screening tests each substance at several concentrations.

In assay [2] the target is Cytochrome P450 2D6 (Homo sapiens) (UniProt P10635). Kind of assay: Cytochrome P450 family 2 subfamily D member 6 (CYP2D6) small molecule antagonists: luciferase biochemical (cell-free) qHTS assay (AID 1645840; active = well fitted curve in the direction sought with a large enough effect in the repeat runs; an effect the other way counts as inactive or inconclusive; note: nearly all actives have a fitted effect of over 55% in size; note: potency is the fitted concentration of half-maximal effect). The procedure, abridged: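 P450-Glo luminescent screen: recombinant CYP2D6 enzyme–proluciferin substrate mix preincubated with compound 10 min at room temperature, then NADPH regeneration added for 1 h at room temperature. Detection reagent added for 20 min; luciferin light read as relative luminescence units.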

The target of assay [3] is Cytochrome P450 2C9 (Homo sapiens) (UniProt P11712). Nature of the assay: Cytochrome P450 family 2 subfamily C member 9 (CYP2C9) small molecule antagonists: luciferase biochemical (cell-free) qHTS assay (AID 1645842; active = well fitted curve in the direction sought with a large enough effect in the repeat runs; an effect the other way counts as inactive or inconclusive; note: nearly all actives have a fitted effect of over 55% in size; note: potency is the fitted concentration of half-maximal effect). The essentials:
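Luminescence, after 20 min with luciferin detection reagent, reflected CYP2C9 turnover during a 1 h NADPH-driven reaction at 37C. Enzyme-substrate mix contained 0.4% bovine serum albumin and was preincubated with compound 10 min at room temperature.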

Assay [4] can be described thus: Primary qHTS for inhibitors of nuclear receptor binding SET domain protein 2 (NSD2) in an isogenic RCH-ACV NSD2 p.E1099K mutant (9B) (AID 1645876). Note: nearly all actives have a fitted effect of over 70% in size. Note: potency is the fitted concentration of half-maximal effect.
A short description of assay [5]: Primary qHTS for inhibitors of nuclear receptor binding SET domain protein 2 (NSD2) in an RCH-ACV wild type WT cells (2C) (AID 1645877). Note: nearly all actives have a fitted effect of over 70% in size. Note: potency is the fitted concentration of half-maximal effect.

Cytochrome P450 2D6 (Homo sapiens), sequence (P10635 whole entry, looked up): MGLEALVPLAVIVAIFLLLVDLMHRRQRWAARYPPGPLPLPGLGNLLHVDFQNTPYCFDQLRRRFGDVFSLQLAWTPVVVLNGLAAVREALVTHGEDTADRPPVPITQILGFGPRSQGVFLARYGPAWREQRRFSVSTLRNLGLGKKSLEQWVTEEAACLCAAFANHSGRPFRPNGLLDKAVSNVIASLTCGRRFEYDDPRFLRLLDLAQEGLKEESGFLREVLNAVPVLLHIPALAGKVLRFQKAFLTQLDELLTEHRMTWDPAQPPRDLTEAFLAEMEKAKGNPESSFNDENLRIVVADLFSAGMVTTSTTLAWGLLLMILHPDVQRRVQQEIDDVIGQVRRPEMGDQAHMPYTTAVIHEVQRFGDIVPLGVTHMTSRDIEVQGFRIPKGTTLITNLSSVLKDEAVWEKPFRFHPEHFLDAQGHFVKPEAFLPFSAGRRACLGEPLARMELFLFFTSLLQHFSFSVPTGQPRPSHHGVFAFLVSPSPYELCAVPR
Calcium and integrin-binding protein 1 (Homo sapiens), sequence (Q99828 whole entry, looked up): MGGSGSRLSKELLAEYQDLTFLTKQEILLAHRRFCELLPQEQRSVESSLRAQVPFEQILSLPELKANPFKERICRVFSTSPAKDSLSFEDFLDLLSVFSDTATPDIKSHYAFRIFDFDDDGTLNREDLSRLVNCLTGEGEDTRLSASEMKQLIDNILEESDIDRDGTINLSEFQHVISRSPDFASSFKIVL
Cytochrome P450 2C9 (Homo sapiens), sequence (P11712 whole entry, looked up): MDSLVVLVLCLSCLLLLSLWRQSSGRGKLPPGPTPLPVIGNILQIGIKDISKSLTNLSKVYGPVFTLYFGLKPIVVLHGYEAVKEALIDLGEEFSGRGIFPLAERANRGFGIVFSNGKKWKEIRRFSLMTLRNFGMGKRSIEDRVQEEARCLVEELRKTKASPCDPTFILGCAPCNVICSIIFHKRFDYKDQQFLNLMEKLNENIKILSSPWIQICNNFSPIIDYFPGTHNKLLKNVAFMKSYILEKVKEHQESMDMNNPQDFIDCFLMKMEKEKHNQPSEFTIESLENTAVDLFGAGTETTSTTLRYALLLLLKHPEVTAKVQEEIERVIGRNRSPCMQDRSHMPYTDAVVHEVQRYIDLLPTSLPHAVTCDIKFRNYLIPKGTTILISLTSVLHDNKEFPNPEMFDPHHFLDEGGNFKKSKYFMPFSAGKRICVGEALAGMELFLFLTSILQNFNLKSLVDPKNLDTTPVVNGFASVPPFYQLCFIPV

`CCCSc1nc(NC2CC2c2ccc(F)c(F)c2)c2nnn(C3CC(OCCO)C(O)C3O)c2n1` (stereo not given): in assay [1], the Potency result is “inactive”. Besides, the Potency was 21.3 µM (active) in assay [2] and 3.79 µM (active) in assay [3].
Turning to `COc1ccc(OC)c(C2C(C#N)=C(N)Oc3n[nH]c(-c4ccc5ccccc5c4)c32)c1` (stereo not given), the Potency result in assay [1], in assay [4] and in assay [5] was “inactive” throughout. Further, the Potency in assay [2] was 7.56 µM (active); in assay [3], 10.7 µM (active).
For the compound `C[C@@H](NC(=O)c1cc(C(=O)N[C@@H](Cc2ccccc2)[C@H](O)CNC2CC2)cc(N(C)S(C)(=O)=O)c1)c1ccccc1`, the Potency entry in assay [1] and in assay [4] was “inactive” in each case. Moreover, the Potency is 4.77 µM (active) in assay [2] and 4.25 µM (active) in assay [3].
For `CC(C)[C@@](O)(c1ccc2cc(OC(F)F)c(OC(F)F)cc2c1)c1cn[nH]n1`, the Potency result in assay [1] was “inactive”. Further, the Potency in assay [2] is 1.69 µM (active); in assay [3] it was 1.07 µM (active).
For `O=C(NC/C=C/CN1CCN(c2cccc(Cl)c2Cl)CC1)c1ccc(-c2ccccn2)cc1`, in that order: “inactive”, 1.2 µM (active) and 10.7 µM (active).
In the same order, the values of `COc1cccc(Cn2ncc3c4sc(S(C)=O)cc4n(C)c3c2=O)c1` (stereo not given) are “inactive”, 10.7 µM (active) and 12 µM (active).
`CC(=O)NCC1CN(c2ccc(-c3ccc(CNCc4cn[nH]n4)cc3)c(F)c2)C(=O)O1` (stereo not given): the Potency result in assay [1] and in assay [2] was “inactive” throughout. In assay [3], the Potency was 15.1 µM (active).
For the compound `COc1ccc(Oc2c(Cl)cnn(C3c4ccccc4-c4ccccc43)c2=O)cc1`, the Potency result in assay [1], in assay [2] and in assay [4] was “inactive” each time. Besides, in assay [3], the Potency was 9.52 µM (active).
In the case of `COC(=O)[C@H](c1ccccc1Cl)N1CCC2SC(=O)C=C2C1` (stereo not given in full), in assay [1], the Potency entry was “inactive”.
The same measure, in the same setting: with `CC(=O)OC(C)(C)/C=C/C(=O)[C@](C)(O)C1[C@H](O)C[C@@]2(C)[C@@H]3CC=C4[C@@H](C[C@H](O[C@@H]5O[C@H](CO)[C@@H](O)[C@H](O)[C@H]5O)C(=O)C4(C)C)[C@]3(C)C(=O)C[C@]12C` (stereo not given in full) the entry was “inactive”.
For the compound `CC[C@@H](C)[C@H](N)C(=O)N1Cc2ccccc2C1`, the Potency result in assay [1], in assay [3] and in assay [4] was “inactive” each time. Besides, in assay [2], the Potency was 13.5 µM (active).
As to `CCCNCCOc1ccc(NC(=O)c2c[nH]c3c2C(=O)CCC3)cc1F`, the Potency entry in assay [1], in assay [2] and in assay [3] was “inactive” each time.
Take `COCCN1CCC(C(=O)NO)(S(=O)(=O)c2ccc(Oc3ccc(OC(F)(F)F)cc3)cc2)CC1`: the Potency result in assay [1] is “inactive”.
For `Cc1ccc(COC(=O)N2CC[C@@H](CNc3ncccn3)[C@@H](F)C2)cc1`, in assay [1], the Potency entry was “inactive”. Also, the Potency in assay [2] is 16.9 µM (active); in assay [3], 13.5 µM (active).
For `O=C(OC(C(F)(F)F)C(F)(F)F)N1CCN(Cc2cccc(Oc3ccccc3)c2)CC1`, in that order: “inactive”, 1.51 µM (active) and 19 µM (active).
For the compound `CCOC(=O)c1ccc(NC2CCCCC2)c(N)c1`, the Potency result in assay [1] was “inactive”. Besides, the Potency in assay [2] was 9.52 µM (active); in assay [3] it was 5.35 µM (active).
In the case of `CCNC(=O)OC1CCN(c2nncc3cc(OC)c(OC)cc23)CC1`, the Potency result in assay [1] was “inactive”. The Potency in assay [2] was 16.9 µM (active); in assay [3], 15.1 µM (active).
For `Oc1ccccc1-c1cc(-c2ccccc2F)[nH]n1`, in that order: “inactive”, “inactive” and 13.5 µM (active).
In the same order, the values of `COc1cc(Cc2cnc(N)nc2N)c(C(C)C)cc1OC` are “inactive”, “inactive” and “inactive”.
As to `COc1cccc(OC)c1-c1cc(C(=O)N[C@@H](CC(C)C)C(=O)O)nn1-c1ccnc2cc(Cl)ccc12`, the Potency result in assay [1] was “inactive”. In addition, the values for the Potency in assay [2] and in assay [3] were 23.9 µM (active) and 16.9 µM (active), respectively.
In the case of `CCC(=O)N1CCc2cc(OC)c(O)cc2C1`, in assay [1], the Potency result was “inactive”. In addition, the Potency in assay [2] was 16.9 µM (active).
On to `N#Cc1cccc(-c2nc(-c3cccnc3)no2)c1`, for which the Potency entry in assay [1], in assay [4] and in assay [5] was “inactive” each time. Besides, the Potency in assay [2] was 2.62 µM (active); in assay [3], 4.65 µM (active).
`COc1ccc(-n2[nH]c3c(cnc4ccccc43)c2=O)cc1`: the Potency entry in assay [1], in assay [2], in assay [3] and in assay [4] was “inactive” in each case.
With `CCOC(=O)CSc1nc2c(sc3ccccc32)c(=O)n1CCCN1CCCC1`, the Potency entry in assay [1], in assay [4] and in assay [5] was “inactive” each time. Further, the figures for the Potency in assay [2] and in assay [3] were 0.849 µM (active) and 13.5 µM (active), respectively.
`CCOC(=O)C(CCc1ccccc1)NC1CCCN2CCCC(C(=O)O)N2C1=O` (stereo not given): the Potency result in assay [1], in assay [2], in assay [3], in assay [4] and in assay [5] was “inactive” throughout.
On to `Cc1ccc(Cl)cc1N(CC(=O)Nc1c(F)cccc1F)S(C)(=O)=O`, for which the Potency result in assay [1], in assay [2], in assay [4] and in assay [5] was “inactive” each time. The Potency in assay [3] was 1.2 µM (active).
On to `CCC(C)(C)C1CCc2c(sc(NC(=O)c3ccc(Br)cc3)c2C#N)C1` (stereo not given), for which the Potency result in assay [1], in assay [2], in assay [3], in assay [4] and in assay [5] was “inactive” each time.
Turning to `N[C@@H](CCNCc1ccc(Cl)cc1)C(=O)N1CCCCC1`, the Potency entry in assay [1], in assay [3], in assay [4] and in assay [5] was “inactive” in each case. In addition, the Potency in assay [2] is 10.7 µM (active).
As to `Cc1cc(Cn2cnc3c2CC(C(=O)O)N(C(=O)C(c2ccccc2)c2ccccc2)C3)ccc1N(C)C` (stereo not given), the Potency entry in assay [1], in assay [2], in assay [3], in assay [4] and in assay [5] was “inactive” in each case.
For `Nc1ncnc2c1c(COc1cccc(Cl)c1)nn2C1CCOCC1`, the Potency result in assay [1] and in assay [2] was “inactive” throughout. For the same compound, the results for the Potency in assay [3], in assay [4] and in assay [5] were 12 µM (active), 14.8 µM (active) and 16.6 µM (active), respectively.
Consider `Cc1c(C)c(NCC(=O)N(C)C2CCN(Cc3ccc(C(N)=O)cc3)CC2)c(C)c(C)c1N`, for which the Potency entry in assay [1], in assay [4] and in assay [5] was “inactive” each time. Also, the results for the Potency in assay [2] and in assay [3] were 21.3 µM (active) and 7.56 µM (active), respectively.
Turning to `CCC1(O)CC2c3cc(OC)c(OC)cc3CCN2CC1CC(C)C` (stereo not given), the Potency result in assay [1], in assay [3], in assay [4] and in assay [5] was “inactive” in each case. Besides, the Potency in assay [2] was 0.849 µM (active).
`O=C(NC1CCN(CC(F)(F)F)CC1)c1ccc(-c2cccc(F)c2)nc1`: the Potency result in assay [1], in assay [2], in assay [3], in assay [4] and in assay [5] was “inactive” in each case.
In the case of `COC(=O)C(CC1CCCC1)c1ccc(S(C)(=O)=O)cc1` (stereo not given), the Potency entry in assay [1], in assay [4] and in assay [5] was “inactive” throughout. Further, the Potency in assay [2] is 12 µM (active); in assay [3], 4.77 µM (active).
